# Assay results as given in the supplement of paper PMC10849652.
# Targets with a hit are over-represented here; the source holds about 7,900 in all. About 0.6% of all pairs of compound and target were hits. Unmarked numbers belong to inactive results.
# Compound: CN(CCOC1=CC=C(C=C1)C[C@H]2C(=O)NC(=O)S2)C3=CC=CC=N3 (racemic) [rosiglitazone]
# Experiment: log2 fold change, soluble protein after heating vs DMSO (PISA); higher = thermal stabilisation; K562 cells, 10 uM, 30 min; active = over 0.2 and 3.5 SD of the protein, either way, in both replicates (recomputed)
# Method in brief: (§1)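 For each measurement, 10 μM compound was applied for 30 min to K562 cells at 2×10^6 cells/mL. Aliquots were heated for 3 min across 48°C-58°C, pooled, and extracted in PBS with 0.5% NP-40 at 4°C; the supernatant after 21,000xg for 90 min was soluble protein. This was quantified by TMTpro 16plex LC-MS/MS with channel sums equalised, and thermal stability was reported relative to control samples from duplicates, on a log2 fold-change scale.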
# Chain of UniProt O75146 (O75146 whole entry, looked up): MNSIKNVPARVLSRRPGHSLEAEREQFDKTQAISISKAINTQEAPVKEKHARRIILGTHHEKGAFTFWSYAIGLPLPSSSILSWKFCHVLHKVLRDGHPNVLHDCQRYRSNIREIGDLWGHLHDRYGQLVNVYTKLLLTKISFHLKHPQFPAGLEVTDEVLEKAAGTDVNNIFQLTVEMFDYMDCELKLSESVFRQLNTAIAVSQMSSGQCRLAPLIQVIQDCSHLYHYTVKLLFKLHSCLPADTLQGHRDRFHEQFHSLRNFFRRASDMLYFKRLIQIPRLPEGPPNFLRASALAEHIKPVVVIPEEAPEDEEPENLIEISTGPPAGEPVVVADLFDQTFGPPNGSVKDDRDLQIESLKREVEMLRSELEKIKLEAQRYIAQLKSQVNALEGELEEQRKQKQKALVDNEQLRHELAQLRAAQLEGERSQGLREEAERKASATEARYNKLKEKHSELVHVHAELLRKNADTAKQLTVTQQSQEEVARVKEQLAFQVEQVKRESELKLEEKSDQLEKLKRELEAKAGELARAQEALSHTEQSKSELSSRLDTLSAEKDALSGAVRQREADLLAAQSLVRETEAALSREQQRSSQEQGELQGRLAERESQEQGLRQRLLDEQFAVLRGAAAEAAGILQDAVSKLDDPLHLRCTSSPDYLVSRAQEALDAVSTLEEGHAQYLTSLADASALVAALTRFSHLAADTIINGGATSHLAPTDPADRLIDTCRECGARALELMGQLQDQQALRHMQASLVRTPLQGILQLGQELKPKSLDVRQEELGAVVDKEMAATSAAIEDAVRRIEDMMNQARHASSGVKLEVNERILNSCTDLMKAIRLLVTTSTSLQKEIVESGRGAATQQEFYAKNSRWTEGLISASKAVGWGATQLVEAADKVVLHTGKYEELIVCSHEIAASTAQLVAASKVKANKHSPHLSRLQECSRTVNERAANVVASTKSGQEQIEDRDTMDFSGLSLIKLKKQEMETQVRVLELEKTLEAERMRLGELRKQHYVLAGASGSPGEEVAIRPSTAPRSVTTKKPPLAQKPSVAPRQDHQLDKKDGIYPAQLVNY
# Chain of UniProt O14893 (O14893 whole entry, looked up): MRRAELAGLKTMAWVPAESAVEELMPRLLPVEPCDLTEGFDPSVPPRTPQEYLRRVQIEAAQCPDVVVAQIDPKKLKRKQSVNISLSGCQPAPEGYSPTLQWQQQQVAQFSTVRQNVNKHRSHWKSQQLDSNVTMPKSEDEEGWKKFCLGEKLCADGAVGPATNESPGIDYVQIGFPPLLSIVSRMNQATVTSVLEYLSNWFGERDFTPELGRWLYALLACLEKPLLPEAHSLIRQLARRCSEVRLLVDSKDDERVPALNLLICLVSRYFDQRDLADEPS
# Chain of UniProt Q92769 (Q92769 whole entry, looked up): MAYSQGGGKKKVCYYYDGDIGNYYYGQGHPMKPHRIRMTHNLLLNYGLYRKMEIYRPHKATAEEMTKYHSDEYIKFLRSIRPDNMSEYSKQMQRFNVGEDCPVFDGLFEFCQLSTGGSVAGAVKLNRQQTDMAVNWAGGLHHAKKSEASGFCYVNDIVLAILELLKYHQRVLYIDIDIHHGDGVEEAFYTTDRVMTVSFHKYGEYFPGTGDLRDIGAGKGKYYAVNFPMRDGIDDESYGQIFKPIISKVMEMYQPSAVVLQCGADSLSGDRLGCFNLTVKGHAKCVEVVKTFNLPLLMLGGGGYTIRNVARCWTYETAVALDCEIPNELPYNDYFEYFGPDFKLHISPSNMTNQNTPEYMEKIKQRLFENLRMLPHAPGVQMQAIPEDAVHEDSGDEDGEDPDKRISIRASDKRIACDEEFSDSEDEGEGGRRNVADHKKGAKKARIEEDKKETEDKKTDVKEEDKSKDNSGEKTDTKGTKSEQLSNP
# Chain of UniProt Q9BXW9 (Q9BXW9 whole entry, looked up): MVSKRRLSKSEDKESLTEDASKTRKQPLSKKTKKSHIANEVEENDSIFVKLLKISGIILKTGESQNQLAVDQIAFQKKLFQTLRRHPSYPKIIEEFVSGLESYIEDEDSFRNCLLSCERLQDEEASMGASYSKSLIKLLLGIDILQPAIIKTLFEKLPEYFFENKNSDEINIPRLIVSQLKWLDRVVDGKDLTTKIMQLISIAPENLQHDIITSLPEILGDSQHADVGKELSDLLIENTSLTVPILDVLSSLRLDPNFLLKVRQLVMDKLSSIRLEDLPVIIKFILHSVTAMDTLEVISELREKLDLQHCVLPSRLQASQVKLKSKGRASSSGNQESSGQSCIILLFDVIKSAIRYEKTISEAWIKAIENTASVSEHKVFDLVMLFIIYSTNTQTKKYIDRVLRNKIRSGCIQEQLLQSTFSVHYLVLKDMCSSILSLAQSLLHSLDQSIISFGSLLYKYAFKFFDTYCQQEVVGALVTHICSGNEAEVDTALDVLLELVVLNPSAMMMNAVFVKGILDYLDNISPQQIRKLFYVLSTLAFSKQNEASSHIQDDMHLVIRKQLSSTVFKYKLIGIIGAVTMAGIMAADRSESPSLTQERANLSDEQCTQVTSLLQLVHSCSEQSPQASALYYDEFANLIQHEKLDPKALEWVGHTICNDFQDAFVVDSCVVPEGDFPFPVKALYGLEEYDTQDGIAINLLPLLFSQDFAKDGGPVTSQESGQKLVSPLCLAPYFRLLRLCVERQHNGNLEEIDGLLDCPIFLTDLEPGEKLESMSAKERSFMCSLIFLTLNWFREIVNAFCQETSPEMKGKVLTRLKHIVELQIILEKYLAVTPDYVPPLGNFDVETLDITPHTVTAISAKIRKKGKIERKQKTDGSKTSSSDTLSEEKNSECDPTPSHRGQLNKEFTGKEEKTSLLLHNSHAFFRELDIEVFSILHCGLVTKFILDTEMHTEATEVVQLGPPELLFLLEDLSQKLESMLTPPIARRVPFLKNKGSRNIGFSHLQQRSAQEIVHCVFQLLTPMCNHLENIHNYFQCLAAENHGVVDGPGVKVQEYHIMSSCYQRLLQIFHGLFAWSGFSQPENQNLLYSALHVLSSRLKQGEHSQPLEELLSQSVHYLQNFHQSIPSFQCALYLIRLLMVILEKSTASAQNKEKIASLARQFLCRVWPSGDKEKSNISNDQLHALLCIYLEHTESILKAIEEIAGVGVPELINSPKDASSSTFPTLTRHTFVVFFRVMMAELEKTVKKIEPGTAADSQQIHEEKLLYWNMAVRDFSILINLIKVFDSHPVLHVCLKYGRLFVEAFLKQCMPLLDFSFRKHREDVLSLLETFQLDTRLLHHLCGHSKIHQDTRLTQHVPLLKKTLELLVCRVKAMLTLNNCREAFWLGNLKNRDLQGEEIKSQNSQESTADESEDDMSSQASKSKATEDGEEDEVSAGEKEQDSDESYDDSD
# Chain of UniProt P36969 (P36969 whole entry, looked up): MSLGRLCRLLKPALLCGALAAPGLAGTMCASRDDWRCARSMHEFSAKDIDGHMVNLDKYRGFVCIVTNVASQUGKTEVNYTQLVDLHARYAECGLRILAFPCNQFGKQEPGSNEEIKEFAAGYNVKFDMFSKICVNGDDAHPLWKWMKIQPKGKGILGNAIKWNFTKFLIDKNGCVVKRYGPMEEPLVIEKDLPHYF
# Chain of UniProt Q8WUI4 (Q8WUI4 whole entry, looked up): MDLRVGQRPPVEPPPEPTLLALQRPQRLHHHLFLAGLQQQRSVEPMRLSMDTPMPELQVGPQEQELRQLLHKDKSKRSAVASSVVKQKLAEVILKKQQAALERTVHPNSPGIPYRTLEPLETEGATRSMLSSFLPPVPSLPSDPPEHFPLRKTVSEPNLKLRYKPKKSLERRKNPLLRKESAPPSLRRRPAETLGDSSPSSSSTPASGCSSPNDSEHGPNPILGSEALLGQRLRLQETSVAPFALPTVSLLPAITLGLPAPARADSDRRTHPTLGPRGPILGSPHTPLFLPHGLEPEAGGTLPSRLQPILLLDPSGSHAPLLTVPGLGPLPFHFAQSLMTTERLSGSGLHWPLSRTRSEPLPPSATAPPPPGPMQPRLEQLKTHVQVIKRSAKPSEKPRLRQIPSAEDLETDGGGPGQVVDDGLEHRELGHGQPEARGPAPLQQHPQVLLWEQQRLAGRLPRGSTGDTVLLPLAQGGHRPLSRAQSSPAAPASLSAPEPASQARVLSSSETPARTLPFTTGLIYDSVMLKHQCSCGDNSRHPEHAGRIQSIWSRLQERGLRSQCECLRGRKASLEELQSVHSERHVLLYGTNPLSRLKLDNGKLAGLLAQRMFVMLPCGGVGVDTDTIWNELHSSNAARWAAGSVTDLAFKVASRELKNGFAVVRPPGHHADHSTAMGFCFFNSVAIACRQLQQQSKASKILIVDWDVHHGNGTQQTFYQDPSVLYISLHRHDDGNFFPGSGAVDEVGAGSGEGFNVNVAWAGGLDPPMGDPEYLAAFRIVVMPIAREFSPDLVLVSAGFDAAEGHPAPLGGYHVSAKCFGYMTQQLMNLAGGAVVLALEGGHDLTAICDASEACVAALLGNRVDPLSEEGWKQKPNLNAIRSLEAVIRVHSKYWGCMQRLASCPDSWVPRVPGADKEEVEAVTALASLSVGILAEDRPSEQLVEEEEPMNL
# Chain of UniProt P39748 (P39748 whole entry, looked up): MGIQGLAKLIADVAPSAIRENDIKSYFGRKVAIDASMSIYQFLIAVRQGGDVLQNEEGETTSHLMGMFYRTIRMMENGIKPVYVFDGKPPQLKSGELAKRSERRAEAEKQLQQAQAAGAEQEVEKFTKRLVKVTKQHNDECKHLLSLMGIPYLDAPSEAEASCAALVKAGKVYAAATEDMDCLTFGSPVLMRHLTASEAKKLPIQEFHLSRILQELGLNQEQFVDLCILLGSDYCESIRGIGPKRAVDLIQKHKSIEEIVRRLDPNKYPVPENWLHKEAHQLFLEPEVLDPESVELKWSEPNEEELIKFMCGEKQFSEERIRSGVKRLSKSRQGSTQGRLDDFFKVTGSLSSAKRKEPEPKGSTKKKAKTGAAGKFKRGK
# Chain of UniProt Q9H4G4 (Q9H4G4 whole entry, looked up): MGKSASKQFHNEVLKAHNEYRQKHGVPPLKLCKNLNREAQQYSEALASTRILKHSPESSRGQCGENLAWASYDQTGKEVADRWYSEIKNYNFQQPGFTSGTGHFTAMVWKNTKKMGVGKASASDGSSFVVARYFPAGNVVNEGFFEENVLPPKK
row,Target,log2 fold change
1,FAT1 (UniProt Q14517),0.095
2,GLCCI1 (UniProt Q86VQ1),-0.053
3,FANCI (UniProt Q9NVI1),0.066
4,GALNT11 (UniProt Q8NCW6),0.176
5,FDPS (UniProt P14324),0.235
6,HDAC1 (UniProt Q13547),-0.027
7,HDAC2 (UniProt Q92769),0
8,HDAC7 isoform 5 (UniProt Q8WUI4),0.011
9,GEMIN2 (UniProt O14893),0.059
10,HPCAL1 (UniProt P37235),0.005
11,HIP1R (UniProt O75146),0.067
12,HADHB (UniProt P55084),-0.039
13,GHDC (UniProt Q8N2G8),0.008
14,FEN1 (UniProt P39748),0.17
15,GOPC (UniProt Q9HD26),-0.06
16,FDFT1 (UniProt P37268),-0.024

row,Target,log2 fold change
1,GDE1 (UniProt Q9NZC3),-0.003
2,ICMT (UniProt O60725),0.033
3,GSTP1 (UniProt P09211),0.007
4,FDXR isoform 7 (UniProt P22570),0.035
5,HNRNPH2 (UniProt P55795),0.038
6,GLIPR2 (UniProt Q9H4G4),0.151
7,FIBP (UniProt O43427),-0.012
8,HNRNPC isoform 2 (UniProt P07910),-0.129
9,FBXO7 (UniProt Q9Y3I1),0.008
10,GPS2 (UniProt Q13227),0.027
11,GGA2 (UniProt Q9UJY4),0.083
12,GMEB1 (UniProt Q9Y692),0.096
13,FANCD2 isoform 1 (UniProt Q9BXW9),0.062
14,GPX4 (UniProt P36969),-0.012
15,IFITM3 (UniProt Q01628),-0.096

# Compound: CN1C2=C(C3=C1C(=O)N(N=C3)CC4=CC(=CC=C4)N)SC(=C2)S(=O)C
# Experiment: as above
# Method in brief: as §1
row,Target,log2 fold change
1,FAT1 (UniProt Q14517),-0.11
2,GAB2 (UniProt Q9UQC2),0.002
3,GLCCI1 (UniProt Q86VQ1),-0.023
4,FANCI (UniProt Q9NVI1),-0.013
5,GALNT11 (UniProt Q8NCW6),0.013
6,FDPS (UniProt P14324),-0.034
7,HDAC1 (UniProt Q13547),0.001
8,HDAC2 (UniProt Q92769),-0.041
9,HDAC7 isoform 5 (UniProt Q8WUI4),-0.053
10,GEMIN2 (UniProt O14893),0.101
11,HPCAL1 (UniProt P37235),-0.029
12,FCHO1 (UniProt O14526),0.025
13,HIP1R (UniProt O75146),0.026
14,HADHB (UniProt P55084),-0.058
15,GHDC (UniProt Q8N2G8),-0.053
16,FEN1 (UniProt P39748),-0.057
17,GOPC (UniProt Q9HD26),0.153

row,Target,log2 fold change
1,FDFT1 (UniProt P37268),-0.059
2,GDE1 (UniProt Q9NZC3),-0.016
3,ICMT (UniProt O60725),-0.051
4,GAK (UniProt O14976),-0.038
5,GSTP1 (UniProt P09211),-0.066
6,FOXO3 (UniProt O43524),0.158
7,FDXR isoform 7 (UniProt P22570),-0.097
8,HNRNPH2 (UniProt P55795),0.087
9,GLIPR2 (UniProt Q9H4G4),-0.084
10,FIBP (UniProt O43427),-0.072
11,HNRNPC isoform 2 (UniProt P07910),0.467
12,FBXO7 (UniProt Q9Y3I1),-0.022
13,GGA2 (UniProt Q9UJY4),-0.02
14,GMEB1 (UniProt Q9Y692),-0.07
15,FANCD2 isoform 1 (UniProt Q9BXW9),-0.009
16,GPX4 (UniProt P36969),-0.061
17,IFITM3 (UniProt Q01628),-0.015
